# The sample as a whole holds a higher share of hits than the screen did.
# HIV RNase H inh: HIV-1 RT RNase H inhibitors, primary screen, biochemical, fluorescence. 65,000 compounds, 1.9% hits. AID 565, 2006. RT-RNase H RNA/DNA duplex cleavage. inhibition, % at 10 µM; in the data active = inhibition above about 50%
# Hits are given with their value; - = inactive.
SMILES,HIV RNase H inh
Cc1ccc(N2C(=O)[C@@H]3C(c4ccc(F)cc4)=NO[C@@H]3C2=O)cc1,-
C=CCn1c(N)c(C(=O)N2CCN(C)CC2)sc1=S,-
COc1ccc(-c2nc3ccccc3s2)cc1O,-
CCN(CC)CC(=O)Nc1cc(C)c2c(=O)oc3ccccc3c2n1,-
Cc1ccc(S(=O)(=O)Cc2cccc(C(=O)N3CCOCC3)c2)cc1,-
Cc1cccc(N(CC(=O)NC2CCCCC2)C(=O)c2c(C)noc2C)c1,-
COc1cccc(-c2nnc(SCC(=O)Nc3ccc4c(c3)OCCO4)n2Cc2ccco2)c1,-
CCn1c(CCNC(=O)c2cccs2)nnc1SCC(=O)c1ccc(OC)cc1,57
CCC(Sc1nc2cc3c(cc2c(=O)n1Cc1ccco1)OCO3)C(=O)Nc1ccccc1OC (configuration not stated),-
O=C(CSc1nnnn1-c1ccc2c(c1)OCCO2)N1CCc2ccccc21,-
Cc1ccc(C)c(OCC(=O)Nc2nonc2NC(=O)COc2cc(C)ccc2C)c1,72.9
O=C(NCc1ccccn1)c1c(O)c2cccc3c2n(c1=O)CC3,-
CCOC(=O)c1c(C)[nH]c(C)c1C(=O)CSc1nnc(-c2ccncc2)n1C,-
NS(=O)(=O)c1ccc(N=Cc2c(O)n(C3CCCCC3)c(=O)n(C3CCCCC3)c2=O)cc1,51.9
Cc1ccc(/C=c2\sc3nc(-c4cccs4)nn3c2=O)o1,-
CCn1nnnc1SCC(=O)N(C1CCCCC1)C1CCCCC1,-
Cc1ccc(-n2nnc3c(SCC(=O)N4CCN(c5ccccc5)CC4)ncnc32)cc1,-
Cn1c(SCC(=O)N2CCCCC2)nc2cccnc21,-
CC(NC(=O)Nc1nnc(C(F)(F)F)s1)N1C(=O)C2C3C=CC(C3)C2C1=O (configuration not stated),-
Cc1cccc(N(C)c2cc(C)nc3nc(C)nn23)c1,-
CCCCCCn1c(O)c(C=NC2CCCCC2N)c(=O)[nH]c1=O (configuration not stated),50.9
C=CCn1c(-c2ccoc2)n[nH]c1=S,-
COc1c(F)c(F)c(C(=O)Nc2ccc(NC(=O)c3ccco3)cc2)c(F)c1F,-
c1ccc(Cn2nnc3c(N4CCCC4)ncnc32)cc1,-
CC1(C)Cc2c(C#N)c(N3CCN(C(=O)c4ccco4)CC3)nc(-c3ccco3)c2CS1,55.4
SMILES,HIV RNase H inh
Cc1n[nH]c(C)c1S(=O)(=O)N1CCCC(C(=O)NC2CCCCC2)C1 (configuration not stated),-
O=C(NCCc1ccccc1)C1CCCN1C(=O)Nc1ccc(F)cc1 (configuration not stated),-
O=C(NCc1ccco1)c1ccc2c(=O)n(CCC3=CCCCC3)c(=O)[nH]c2c1,52
O=C(c1noc2c1CCCCC2)N1CCN(C(c2ccccc2)c2ccccc2)CC1,-
COc1ccccc1/C=c1\sc2nc(-c3cccs3)nn2c1=O,-
CCC(=O)Nc1ccc(S(=O)(=O)Nc2cccc(C)c2)cc1OC,-
CCCSc1nc2c(c(=O)[nH]c(=O)n2C)n1Cc1ccc(C)cc1,-
Cc1ccc(CSc2nnc(-c3ccccn3)n2C)cc1,-
CC(CCc1ccccc1)NC(=O)CSc1nc(N)cc(N)n1 (configuration not stated),-
CC1Cc2cc(C3(O)C(=O)c4ccccc4C3=O)ccc2N1 (configuration not stated),-
CC1C(O)=C(c2nc3ccccc3[nH]2)C(=N)N1c1ccccc1 (configuration not stated),-
CCc1ccc(C2C(C#N)=C(N)SC(N)=C2C#N)s1,-
CCCCCCn1c(=O)c(C(=O)Nc2ccncc2)c(O)c2ccccc21,69
CCn1c(SCC(=O)Nc2nc3ccc(OC)cc3s2)nc2c1c(=O)n(C)c(=O)n2C,-
Cc1ccc2c(nc3s/c(=C/c4cccs4)c(=O)n32)c1C,80
c1cncc(-c2nc(-c3ccc4c(c3)OCO4)cs2)c1,-
CCC(CO)n1cnnc1-c1ccncc1 (configuration not stated),-
Cc1ccc(NC(=O)CCc2c(C)nc3ncnn3c2C)nc1,-
COc1ccc(-c2nnc(NC(=O)c3ccc(S(=O)(=O)N4CCCc5ccccc54)cc3)o2)cc1,52.1
S=P(c1ccc(N2CCOCC2)cc1N1CCOCC1)(N1CCOCC1)N1CCOCC1,88
O=C(Nc1ccc(F)cc1F)N1CCN(c2ncccn2)CC1,-
c1ccc2c(c1)CCN(c1nc3cc4c(cc3s1)OCO4)C2,-
COc1ccc(Cl)cc1N1CC(c2nc3ccccc3[nH]2)CC1=O (configuration not stated),-
COC(=O)c1oc2ccc(Br)cc2c1NC(=O)CN1CCN(C)CC1,-
CCCn1c(NC(=O)c2ccc(Cl)c(S(=O)(=O)N3CCCC3)c2)nc2ccccc21,-
SMILES,HIV RNase H inh
C=CCn1c(Cc2nc3ccc(Cl)cc3[nH]2)n[nH]c1=S,58
COC(=O)c1c(NC(=O)c2ccco2)sc(C(=O)Nc2ccc(F)cc2)c1C,55.8
CCc1nnc(NCC(=O)N2CCc3ccccc32)s1,55
CCc1nnc(NC(=O)c2c(O)c3cccc4c3n(c2=O)CC4)s1,-
C=CCn1c(O)c(C2=c3ccccc3=NC2=O)sc1=Nc1ccc(O)cc1,-
C=CCn1c(SCc2ccc(Cl)cc2)nc2c1c(=O)[nH]c(=O)n2C,-
Cc1cc(C)nc(N2CCCC(C(=O)NCCC3=CCCCC3)C2)n1 (configuration not stated),-
Cc1nnc2sc(-c3ccc(NC(=O)c4ccc(-c5ccc(Cl)cc5Cl)o4)cc3)nn12,50
COC(=O)c1c(C(=O)OC)c2ccncn2c1Cl,-
COc1ccc(N2C(=O)C3CCCN3C2c2ccccc2)cc1Cl (configuration not stated),-
CCCCCc1nnc(NC(=O)C2CCCO2)s1 (configuration not stated),64
CC(OC(=O)c1ccncc1)C(=O)Nc1cccc(Cl)c1 (configuration not stated),-
Nc1nc(-c2ccco2)c(-c2ccco2)s1,-
CCCCn1c(O)c(C=NC2CCCCC2N)c(=O)[nH]c1=O (configuration not stated),-
COc1ccc(OC)c(S(=O)(=O)N2CCN(C34CC5CC(CC(C5)C3)C4)CC2)c1,-
Cc1nc(N2CCN(c3ccccc3)CC2)nc2c1C(=O)CC(C)C2 (configuration not stated),-
COc1ccc(N2CCN(C(c3ccccc3OC)c3nnnn3Cc3ccco3)CC2)cc1 (configuration not stated),51.1
Cc1cc(C)nc(SC2=CS(=O)(=O)c3ccccc32)n1,-
O=c1cnn(-c2ccccc2)c(-c2ccccc2)c1,-
C=CCn1c(-c2ccccc2)n[nH]c1=S,-
Cc1c(OCc2ccc(C(=O)O)o2)ccc2c3c(c(=O)oc12)CCC3,-
Cc1cc(C)n(C2=NS(=O)(=O)c3ccccc32)n1,-
O=C(NCc1ccco1)C(c1ccc(F)cc1)N(CC1CCCO1)C(=O)Cn1nnc2ccccc21 (configuration not stated),-
CCOC(=O)N1CCN(CC(=O)Nc2ccc(C)c(Br)c2)CC1,-
COC(=O)c1cc2nc(-c3ccc(OC)cc3)cc(C(F)(F)F)n2n1,-
COc1ccc(S(=O)(=O)Nc2cc(C)c(O)cc2C(C)C)cc1,55
